PubChem BioAssay (EPA / NIEHS)
Calls of active or inactive are those of the source. The calls were made as follows: active = hit-call score of the fitted dose curve at least 0.9, where 1 is the maximum; inactive = score below 0.9.

Test: BSK_4H_SRB: Viability Assessment in the BioMAP Diversity Plus: 4H Assay (AID 2283027);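 also: cells exposed to compound for 24 h before staining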;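 as to AC50: curves fitted both ways versus DMSO so AC50 may be loss or gain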
Conditions: primary human endothelial cells (HUVEC)
Procedure: BSK_4H is a cell-based, multiplexed-readout assay that uses umbilical vein endothelium, a human vascular primary cell, with measurements taken at 24 hours after chemical dosing in a 96-well plate.BSK_4H_SRB is an assay component measured in the BSK_4H assay. It measures […] related to cell death using Sulforhodamine staining technology.Data from the assay component BSK_4H_SRB was analyzed into 1 assay endpoint. This assay endpoint, BSK_4H_SRB, was analyzed with bidirectional fitting relative to DMSO as the negative control and baseline of activity. Using a type of viability reporter, gain or loss-of-signal activity can be used to understand changes in the signaling. Furthermore, this assay endpoint can be referred to as a primary readout, because this assay has produced multiple assay endpoints where this one serves a signaling function. To generalize the intended target to other relatable targets, this assay endpoint is annotated to the cell morphology intended target family, where the subfamily is cell conformation.
The levels of cell surface (or secreted, indicated by the prefix "s") biomarker endpoints were measured by ELISA. Overt cytotoxicity to cells in confluent adherent cultures (all systems other than the BT system) was assessed by measuring total protein levels using sulforhodamine B (SRB) staining in parallel cultures at the time of biomarker measurements, indicated as SRB endpoints. For proliferation assays for adherent cell types, individual cell types are cultured at sub-confluence and relative cell numbers quantified by SRB staining at time points optimized for each system (48 h: 3C and CASM3C systems; 72 h: BT and HDF3CGF systems; 96 h: SAg system). SRB was performed by staining cells with 0.1% SRB after fixation with 10% TCA and reading wells at 560 nm.Viability and proliferation of PBMC (T cells) was quantified by Alamar Blue reduction for the SAg and BT systems. For PBMC viability (referred to as PBMC Cytotoxicity within the assay endpoint names), cells were plated (75,000/well in a 96-well plate) and then chemical samples added for 1 h before addition of activators, SEB and TSST-1 (20 ng/mL final concentration each). Cells were incubated for 90 h. Then, Alamar Blue (20 uL/well) (Invitrogen, Cat DAL1100) was added for 6 h, and the plates were read with a fluorescence microplate reader at 546/580 nm (excitation/emission). For PBMC proliferation, cells were plated and activated as above but incubated for only 16 h prior to addition of Alamar Blue. Plates were read after 6 h.

Row | SMILES | outcome | AC50
1 | Oc1ccc(O)cc1 | inactive | 
2 | CC(C)c1cccc(C(C)C)c1 | inactive | 
3 | CCc1nc(N)nc(N)c1-c1ccc(Cl)cc1 | inactive | 
4 | Cc1occc(=O)c1O | inactive | 
5 | C/C=C/C=C/C(=O)O | inactive | 
6 | O=C1O[C@H]([C@H](O)CO)C(O)=C1O | inactive | 
7 | COc1ccc(OC(F)(F)F)cc1CN[C@H]1CCCN[C@H]1c1ccccc1 |  | 14.3 µM (active)
8 | CS(=O)(=O)c1ccc([C@@H](C[C@H]2CCC(=O)C2)C(=O)Nc2cnccn2)cc1Cl | inactive | 
9 | c1ccc2occc2c1 | inactive | 
10 | CCCCCCCCCCCCCCOS(=O)(=O)O | inactive | 
11 | CCN(CC)CCOc1ccc(C(=C(Cl)c2ccccc2)c2ccccc2)cc1 |  | 13.1 µM (active)
12 | O=C(O)CN(CC(=O)O)CC(=O)O | inactive | 
13 | Oc1ccccc1O |  | 5.94 µM (active)
14 | CN(C)C(=O)NC1(c2ccccc2)CCN(CC[C@@]2(c3ccc(F)c(F)c3)CN(C(=O)c3ccccc3)CCO2)CC1 | inactive | 
15 | CC(C)NCC(O)c1ccc(O)c(O)c1 (stereo not given) | inactive | 
16 | CCCCCCC(CCCCCCCCCCC(=O)OCC(COC(C)=O)OC(C)=O)OC(C)=O (stereo not given) | inactive | 
17 | CCCCCCCC(=O)OC | inactive | 
18 | O=C(O)CC(O)(CC(=O)O)C(=O)O | inactive | 
19 | C=CCc1ccc(OC)c(OC)c1 | inactive | 
20 | CC(=O)S[C@H](C(=O)N[C@H]1Cc2ccccc2[C@H]2CCC[C@@H](C(=O)O)N2C1=O)C(C)C | inactive | 

Row | SMILES | outcome | AC50
21 | CN(C)CCCN(C)CCCN(C)C | inactive | 
22 | CCCCc1nc2cccnc2n1Cc1ccc(-c2ccccc2-c2nnn[nH]2)cc1 | inactive | 
23 | CC(=O)O[C@]1(C(C)=O)CC[C@H]2[C@@H]3C=C(Cl)C4=CC(=O)[C@@H]5C[C@@H]5[C@]4(C)[C@H]3CC[C@@]21C | inactive | 
24 | CCCC[C@H]1CN(CC2CCOCC2)C(=O)OC12CCN(C1(C)CCN(C(=O)c3c(C)ncnc3C)CC1)CC2 | inactive | 
25 | CCc1cc(C2=C(C(=O)O)N(c3ccccc3C(F)(F)F)S(=O)(=O)c3ccccc32)cc2c1OCO2 | inactive | 
26 | CC1(C)C(=O)NC(=O)N1CO | inactive | 
27 | COC(=O)[C@H]1[C@H]2C[C@@H]3c4[nH]c5cc(OC)ccc5c4CCN3C[C@H]2C[C@@H](OC(=O)c2cc(OC)c(OC)c(OC)c2)[C@@H]1OC |  | 22.5 µM (active)
28 | CSc1ccc(Oc2ccc(S(N)(=O)=O)cc2CN(C)C)cc1C | inactive | 
29 | Cc1c(C)c2c(c(C)c1O)CCC(C)(COc1ccc(CC3SC(=O)NC3=O)cc1)O2 (stereo not given) |  | 23 µM (active)
30 | Cn1cnc2c1c(=O)[nH]c(=O)n2C | inactive | 
31 | CC(C)c1cccc(C(C)C)c1NC(=O)NS(=O)(=O)c1cc(C(C)(C)O)co1 | inactive | 
32 | CCC(C)N(C)C(=O)c1cc2ccccc2c(-c2ccccc2Cl)n1 (stereo not given) | inactive | 
33 | S=c1[nH]c2ccccc2s1 | inactive | 
34 | CC(=O)O | inactive | 
35 | COc1ccc(C(=O)Nc2nc3ccccc3c(NCc3ccccc3)c2C#N)cc1 | inactive | 
36 | OCC(CO)n1cnc(-c2ccc(F)cc2)c1-c1ccnc(Oc2ccccc2)n1 | inactive | 
37 | N[C@@H](Cc1c[nH]c2ccccc12)C(=O)O | inactive | 
38 | O=C(NS(=O)(=O)/C=C/c1cccs1)c1ccc(F)cc1Br | inactive | 
39 | CCCCC(CC)CO (stereo not given) | inactive | 
40 | O=C1NC(=O)C(c2ccccc2)(c2ccccc2)N1 | inactive | 
